Measured values: the supplement of paper PMC10338343
± gives the standard deviation.

System: EfPiwi piRISC loaded with piRNA #1 (26 nt)
Assay: pre-steady-state target cleavage rate (min^-1); auxiliary factor: 500 nM Ephydatia muelleri Gtsf1; guide: piRNA #1 5'p-UGAGGUAGUAGGUUGUAUAGUAUCCA; MIWI and MILI are mouse PIWI proteins and EfPiwi is from a freshwater sponge; tags in brackets are library labels; higher = faster piRNA-guided slicing of the target
Procedure: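 Cleave-'n-Seq: a library of target RNAs (target site in constant flanks) at […] was incubated with 1 nM active freshwater sponge Ephydatia fluviatilis Piwi piRISC (synthetic 5'-monophosphorylated piRNA guide) with or without 500 nM EmGtsf1 at 33 °C for 1 min to 16 h. Uncleaved targets were sequenced and the pooled three trials fitted to a burst-and-steady-state model to give the pre-steady-state cleavage rate (min^-1). Sequence is the target site only. Fits with R² ≤ 0 are excluded.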

Row | Sequence | pre-steady-state target cleavage rate
1 | GGAGAGGAUACUAUACAACCUACUAACCUCA | 0.00574 ± 0.0027
2 | GGAGACCUAACUAUACUACCUACUACCUCA | 0.00314 ± 0.0024
3 | GGAGUGGAUACUAUACUACCUUCUACCUCA | 0.00331 ± 0.0022
4 | GGAGAGGAUACUAUACAACCUACUAGCACA | 0.00322 ± 0.0016
5 | GGAGAGGAUACUAUACAACCUACUAUCUCA | 0.081 ± 0.036
6 | GGAGACCAUACUAUACAACCUACUACCAUCA | 0.0041 ± 0.0029
7 | GGAGAGGAUACUUUACAACCUACUACCUCA | 0.00667 ± 0.0036
8 | GGAGUGGAUACUAUCCAACCUACUACCUCA | 0.0097 ± 0.0041
9 | GGAGUGGAUACUAUUCAACCUACAACCUCA | 0.00255 ± 0.0022
10 | GGAGUGGAUACUAUACAACCUACUAGGUCA | 0.00356 ± 0.002
11 | GGAGUGGAUACUAUACAUGCUACUACCUCA | 0.00896 ± 0.0037
12 | GGAGACCUAACUAUACAACCUACUACCUA | 0.0706 ± 0.025
13 | GGAGACGAUACUAUACAACCUACUACGACA | 0.0045 ± 0.0019
14 | GGAGUGGAUACCAUACAACCUACUACCUCA | 0.157 ± 0.051
15 | GGAGUGGAUACUAUACAACCAACAACCUCA | 0.00217 ± 0.0016
16 | GGAGACCAUACUAUACCACCUACUACCUCA | 0.00807 ± 0.004
17 | GGAGACGAUUCUAUACAACGUACUACCUCA | 0.00356 ± 0.0021
18 | GGAGUGGAUACUAUACAACCUUGAACCUCA | 0.00462 ± 0.0029
19 | GGAGACCUAACUAUACAACGAACUACCUCA | < 0.0001
20 | GGAGACCUAUCUAUACAACCUACUACCUA | 0.00487 ± 0.0042

Row | Sequence | pre-steady-state target cleavage rate
21 | GGAGACGUAACUAUACAACCUACUACCUCA | 0.0248 ± 0.0098
22 | GGAGUGGAUACUAUACAACCUUCUUCCUCA | 0.00355 ± 0.0026
23 | GGAGUGGAUACUAUAUCAACCUACUACCUCA | 0.0851 ± 0.03
24 | GGAGACGAUACUAUUCAACCUACUUCCUCA | 0.00413 ± 0.0031
25 | GGAGACCUAAGUUUACAACCUACUACCUCA | 0.00645 ± 0.0046
26 | GGAGUCGAUACUAUACAACCUACUUCCUCA | 0.00362 ± 0.0021
27 | GGAGAGGAUACUAUACAACCUUCUAGCUCA | 0.00404 ± 0.0021
28 | GGAGAGGAUACUAUACAACCUAAUACCUCA | 0.00595 ± 0.0025
29 | GGAGACCUUUCUAUACAACCUACUACCUCA | 0.11 ± 0.036
30 | GGAGACCUAACUAUACAACCUAGUUCCUCA | 0.00297 ± 0.0025
31 | GGAGACGAUAACUAUACAACCUACUACCUCA | 0.0617 ± 0.023
32 | GGAGUGGAUACUAUACAACCUACUACCUA | 0.249 ± 0.092
33 | GGAGACGAUCUAUACAACCUACUACCUCA | 0.0198 ± 0.01
34 | GGAGUCGAUAGUAUACAACCUACUACCUCA | 0.0054 ± 0.0038
35 | GGAGACCUAUCUAUACAAGCUACUACGUCA | 0.00274 ± 0.0026
36 | GGAGUGGAUAGUAUACAACCUACUAGCUCA | 0.00291 ± 0.0018
37 | GGAGACCUAUGUAUACAACCUACUACCUCG [g2:g19:cont:t1G] | 0.00909 ± 0.0048
38 | GGAGUCGAUACUAUACAUCCUACUACCUCA | 0.0165 ± 0.007
39 | GGAGACCUAACCUAUACAACCUACUACCUCA | 0.0868 ± 0.028
40 | GGAGACCAUACUAUACAAUCUACUACCUCA | 0.00847 ± 0.004
